Assay results published in PubChem BioAssay AID463173 (ICCB-Longwood Screening Facility, Harvard Medical School, 2010).
In all, about 52,000 compounds went through this assay and about 4,300 (8.3%) were called active. Many of the other results were omitted from the sample, so actives are more common in it than they were. A number with no mark means an inactive call. No stated cut-off is given here; in the data, active means survival mostly below about 52% (no sharp cut-off); inactive means mostly above about 56%.

Tested on: DeltatarO mutant
Assay: S. aureus survival, RN4220 and DeltatarO strains – OD600, teichoic acid synthesis inhibitors, primary screen (AID 463173)
Conditions: S. aureus RN4220 wild type/DeltatarO growth, OD600, 18 h, active compounds read low, screened at 18.75 µg/mL (by protocol)

First: O=C(CCn1cccn1)Nc1ccc(Br)cc1F
Second: O=C(O)c1cccc(Nc2ncnc3ccc(Br)cc23)c1
The survival of the first is lower: 93% for the first, 119% for the second.

Compared with `COC(=O)c1cc2sccc2n1CC(=O)Nc1cc(Cl)ccc1OC`, `COc1ccc(NC(=O)CN2CCC(n3c(C)nc4cc(F)ccc43)CC2)c(OC)c1` is higher in survival: 99% for the first, 104% for the second.

First: S=C(Nc1ccccc1)N1CCOCC1
Second: CC(=O)c1cccc(NC(=O)c2nc3ccccc3nc2N2CCCCC2)c1
The survival of the first is higher: 89% for the first, 71% for the second.

Compared with `Cc1cccc(NC(=O)CSc2nc3c(oc4ccccc43)c(=O)n2C(C)C)c1`, `Cc1ccc(NC(=O)CSc2nc3c(oc4ccccc43)c(=O)n2-c2ccc(F)cc2)c(C)c1` is higher in survival: 63% for the first, 67% for the second.

First: CCc1ccc(C(=O)c2cn(CC(=O)Nc3cccc(OC)c3)c3cc4c(cc3c2=O)OCO4)cc1
Second: COc1ccc(CC(=O)NCc2ccc3c(c2)CCN3C(C)=O)cc1
The survival of the first is lower: 72% for the first, 96% for the second.

Compared with `O=C(COc1ccc(Cl)cc1)Nc1nnc2n1CCS2`, `COc1ccc(OCC(=O)NCC(c2ccc(OC)cc2)N2CCCCC2)cc1` (stereo not given) is lower in survival: 124% for the first, 79% for the second.

Compared with `Cc1ccc(C(=O)N2CCC(c3c[nH]c4ccccc34)(c3c[nH]c4ccccc34)CC2)cc1`, `CCCCc1ccc(NC(=O)c2ccc3c(c2)CCN3S(=O)(=O)c2ccccc2)cc1` is lower in survival: 87% for the first, 53% for the second.

First: COc1ccc(CCNc2ncnc3c2c(-c2ccccc2)cn3-c2ccc(Cl)cc2)cc1OC
Second: Oc1ccccc1Nc1nc(-c2ccccc2)c2cc(Cl)ccc2n1
The survival of the first is higher: 97% for the first, 71% for the second.

Going from `COc1cc2nc(Nc3cccc(C)c3)nc(N)c2cc1OC` to `Cc1ccc2nc(NN)nc(-c3ccccc3)c2c1`, the survival rises from 67% to 98%.

Going from `Clc1ccc2nc(Nc3ccccc3Cl)nc(-c3ccccc3)c2c1` to `Clc1ccc(Nc2nc(-c3ccccc3)c3ccccc3n2)c(Cl)c1`, the survival falls from 75% to 72%.

Compared with `CCOc1cc(CNC(=O)Cn2c(=O)c3cccn3c3ccc(F)cc32)cc(OCC)c1OCC`, `CCOc1ccc(CCNC(=O)c2cc3n(n2)CCCN(Cc2ccc(C)cc2)C3=O)cc1OCC` is higher in survival: 50% for the first, 112% for the second.

Compared with `Cc1ccc(C)c(Cn2c(=O)n(Cc3ccccc3)c(=O)c3c2c2cc(C)ccc2n3C)c1`, `Cn1c(=O)oc2cc(S(=O)(=O)CCC(=O)NCc3ccccc3)ccc21` is lower in survival: 78% for the first, 77% for the second.

First: CC(C)c1ccc(OCC(O)CN2CCN(c3ccc(F)cc3)CC2)cc1 (stereo not given)
Second: COc1ccc(CN2CCc3c(c(=O)n4ncc(C(=O)N5CCN(c6ccccc6OC)CC5)c4n3C)C2)cc1
The survival of the first is lower: 56% for the first, 89% for the second.

First: O=C(CN1C(=O)C2(SCC(=O)N2c2ccc(F)c(F)c2)c2ccccc21)Nc1ccccc1F (stereo not given)
Second: CCOc1ccc(NC(=O)c2c(NC(=O)c3ccccc3F)sc3c2CCC3)cc1
The survival of the first is lower: 94% for the first, 155% for the second.

Going from `COc1ccc(CCNC(=O)c2c(C)oc3nc(C)nc(N4CCOCC4)c23)cc1OC` to `COc1ccc2c(C)c(CCC(=O)NCc3ccccc3Cl)c(=O)oc2c1C`, the survival falls from 102% to 63%.

Going from `COCCN(C(=O)C1CC1)c1nnc(-c2cccc(C)c2)s1` to `COc1cccc(CN(C(=O)c2cccc(C)c2)C2CCS(=O)(=O)C2)c1` (stereo not given), the survival falls from 98% to 65%.

Going from `Cc1cc(C)nc(NS(=O)(=O)c2ccc(NC(=O)COc3ccc(Cl)cc3C)cc2)n1` to `CCS(=O)(=O)N1CCc2cc(C(=O)Nc3ccc(C(=O)OC)cc3)ccc21`, the survival falls from 63% to 49%.

Compared with `O=S(=O)(CCN1CCOCC1)c1ccc(Oc2ccc(S(=O)(=O)CCN3CCOCC3)cc2)cc1`, `Cc1ccc(CCNC(=O)C(CC(C)C)NS(=O)(=O)c2ccc3c(c2)oc(=O)n3C)cc1` (stereo not given) is higher in survival: 70% for the first, 93% for the second.

First: Cc1cccc(CSc2ccc(-c3cccs3)nn2)c1
Second: Cc1ccc(CSc2ccc(-c3cccs3)nn2)cc1
The survival of the first is lower: 79% for the first, 89% for the second.

`N#Cc1ccc(-c2cccs2)nc1SCc1ccc(Br)cc1` and `N#Cc1ccc(-c2cccs2)nc1SCc1ccc(Cl)cc1Cl` are the same in survival: 74% for the first, 74% for the second.

First: N#Cc1ccc(-c2cccs2)nc1SCC(=O)Nc1cccc(C(F)(F)F)c1
Second: Cc1cc(C)cc(NC(=O)CSc2ccc(-c3cccs3)nn2)c1
The survival of the first is lower: 48% for the first, 73% for the second.

Compared with `N#Cc1c(-c2cccs2)cc(-c2cccs2)nc1SCc1cccnc1`, `Cc1ccc(Cl)cc1N1CCN(c2nc3ccccc3c3nc(-c4cccnc4)nn23)CC1` is higher in survival: 65% for the first, 114% for the second.

Compared with `O=C(Nc1ccc2nsnc2c1)C1CC1`, `Cc1ccc2c(c1)C(=O)OC(C(=O)Nc1ccc(C(=O)O)cc1)C2` (stereo not given) is lower in survival: 89% for the first, 65% for the second.

Going from `O=C1c2ccc(-c3ccc4c(c3)C(=O)N(CCO)C4=O)cc2C(=O)N1CCO` to `CCS(=O)(=O)N1CCc2cc(C(=O)Nc3cccc(C(C)=O)c3)ccc21`, the survival falls from 87% to 50%.

First: CN1CC(C(=O)O)CC1=O (stereo not given)
Second: CCS(=O)(=O)N1CCCc2cc(C(=O)Nc3cccc(C(C)=O)c3)ccc21
The survival of the first is lower: 83% for the first, 89% for the second.

First: CCOC(=O)c1[nH]c(C)c(CCC(=O)Nc2cc(Cl)c(OC)cc2OC)c1C
Second: COc1ccc(-n2c(=O)c3c4c(sc3n(Cc3ccc(F)cc3)c2=O)CCCC4)c(OC)c1
The survival of the first is higher: 122% for the first, 47% for the second.

With `Cc1ccc(C)c(Nc2nc(-c3ccccc3)c3cc(Br)ccc3n2)c1` the survival was 43% (active).
In the case of `O=C(O)c1ccc(Nc2nc(-c3ccccc3)c3cc(Br)ccc3n2)cc1`, the survival is reported as 21% (active).
For `Cc1cccc(Nc2nc(-c3ccccc3)c3cc(C)ccc3n2)c1`, the survival was 3% (active).
`Cc1cccc(CSc2nc(-c3cccs3)ccc2C#N)c1` was tested, and the survival was 18% (active).
With `Cc1ccc(CSc2nc(-c3cccs3)ccc2C#N)cc1` the survival was 25% (active).
`N#Cc1ccc(-c2cccs2)nc1SCc1c(F)cccc1Cl` was tested, and the survival was 36% (active).
`CCS(=O)(=O)N1CCc2cc(C(=O)Nc3cccc(NC(C)=O)c3)ccc21` was tested, and the survival was 42% (active).
With `CCCCc1ccc(NC(=O)c2ccc3c(c2)CCN3S(=O)(=O)CC)cc1` the survival was 38% (active).
